A selection: hits, their analogues and other compounds. The true share with any hit is near 20%.
Shiga toxin inh – A qHTS for Small Molecule Inhibitors of Shiga Toxin; actives 9.2% (n = 290,000); Vero cells, Shiga toxin protein synthesis inhibition reporter; inhibition, % at 38.7 µM; in the data active = inhibition mostly above about 28%, no sharp cut-off; inactive = mostly below about 43%; note: 0% is about no effect
Cycloheximide cs – Cycloheximide Counterscreen for Small Molecule Inhibitors of Shiga Toxin; cell reporter, cycloheximide protein synthesis inhibition counterscreen; AID 2314, 2010; max response, %; actives 12% (n = 300,000); in the data active = max response mostly above about 13%, no sharp cut-off; inactive = mostly below about 14%; note: read at 38.3 µM for the half of the compounds with a filed dose; 0% is about no effect
HCMV inh – qHTS Assay for inhibitors of the human cytomegalovirus (HCMV). HFF cells, HCMV-luciferase reporter, 72 h; stronger effect = lower value. activity change, negative = inhibition, % at 57.5 µM. actives 4.5% (n = 410,000); in the data active = activity change below about -60%; inconclusive = no clear call, values can overlap the other calls; inactive = above about -39%; note: % is set by controls: 0 for no effect and ±100 for the full control effect
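Luciferase read-out from HCMV-luciferase-infected HFFs (MOI 1 PFU/cell) 72 h post infection at 37C; compounds added after 16 h cell attachment; activity normalized between buffer-only basal and Salinomycin (10uM) inhibitor controls.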
Pf growth 96h – Primary qHTS for delayed death inhibitors of the malarial parasite plastid, 96 hour incubation; AID 504834, 2011; actives 6.9% (n = 320,000); Potency, µM (top dose mostly 28.7 µM), inactives show top-dose activity change, negative = inhibition, most hits filed as inhibitors; P. falciparum luciferase reporter growth, 96 h; note: potency is the fitted concentration of half-maximal effect; % is set by controls: 0 for no effect and ±100 for the full control effect
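Parasite growth measured via integrated firefly luciferase reporter in P. falciparum. Infected erythrocytes at 2% hematocrit, 0.05% parasitemia final were treated 96 hours at 37 C under 5% CO2, and luminescence was read.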
Pf growth 48h – Primary qHTS for delayed death inhibitors of the malarial parasite plastid, 48 hour incubation; P. falciparum luciferase growth in erythrocytes, 48 h; Potency, µM (highest dose often 28.7 µM), for inactives: at the top dose activity change, negative = inhibition, most hits filed as inhibitors; actives 5.9% (n = 310,000); AID 504832, 2011; note: potency is the fitted concentration of half-maximal effect; % is set by controls: 0 for no effect and ±100 for the full control effect
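A one-generation exposure of luciferase-tagged malaria parasites in RPMI 1640/Albumax erythrocyte culture, 37 C and 5% CO2. Inhibition is inferred from decreased luminescence after adding detection reagent.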
The depositor's hits bear a star; ? = inconclusive; / = no result shown; [ ] = remark or other dose. Unless noted, calls come from the whole dose curve; as a rule, active = well fitted inhibition curve with a large enough effect; inconclusive = small, poorly fitted or top-dose-only effect, or another doubt; inactive = no such curve, though single readings can be large or run the other way.

SMILES	Shiga toxin inh	Cycloheximide cs	HCMV inh	Pf growth 96h	Pf growth 48h
CCOC(=O)N1CCN(C(=O)C2CCN(S(=O)(=O)c3cc(Cl)ccc3Cl)CC2)CC1	-20	-4	-15	29%	7.4µM*
COc1cc(C2Nc3cccc4cccc(c34)N2)ccc1OC(C)=O	-2	-2	/	/	0%
COc1ccc(-n2c(C)c(C(C)=O)c3cc(O)ccc32)cc1	-2	-4	-65*	-31%	19%
CCOc1ccc(NC(=O)CCC(=O)NNC(=O)Nc2cccc(Cl)c2)cc1	-3	-6	5	-2%	10%
COc1cc(CCN2C(=O)N[C@@H](CCc3ccccc3)C(C(C)=O)=C2C)cc(OC)c1OC	-4	-2	/	?	?
O=C(O)CCCCCNS(=O)(=O)c1cccc2c1C(=O)c1ccccc1C2=O	13	8	-9	-21%	21%
O=C(NCc1ccccc1Br)c1ccc2c(c1)OCCO2	/	12	68	-8%	6%
Cc1cc(NC(=O)CN(C)CCOc2ccccc2)ccc1Br	18	3	24	0%	-13%
CNC(=S)NCCc1ccccc1	34	-2	9	1%	3%
CC(C)(C)NC(=O)c1ccccc1-c1nc2ccccc2s1	21	-2	-17	?	?
COc1ccc(C(=O)NC(=S)N2CCC(C)CC2)cc1Br	29*	18*	-11	?	87%
CC(Sc1nnnn1-c1ccccc1)C(=O)Nc1ccc(N2CCN(C)CC2)cc1 (centres undefined)	56	-2	-11	22%	-2%
CC(Oc1ccc(Cl)cc1)c1ccn[nH]1 (centres undefined)	13	-2	-30	0%	13%
NC1=NC(c2ccccc2)N=C(Nc2ccccc2)N1 (centres undefined)	20	14*	95	2.9µM*	4.7µM*
CC(=O)Nc1ccc(NC(=O)/C=C/c2cccc(C(F)(F)F)c2)cc1	10	7	5	15%	9%
O=C(NCc1ccccc1)c1ccc(CSc2ccccc2)o1	14	8	11	30%[5.75 µM]	-9%
CC(C)C(c1nnnn1C1CCCC1)N1CCCCC1 (centres undefined)	6	12	30	15µM*	/
C[C@H]1[C@@H](NC(=O)Nc2ccc(F)cc2)CC[C@@]23CCCN2C(=O)CCC[C@@H]13	/	/	11	/	/
Cc1nc(C(F)(F)F)ccc1C(=O)NCC(O)c1ccccc1 (centres undefined)	71*	45*	60	86%	103%
CC(=O)Nc1ccc(NC(=O)c2cccc3c2-c2ccccc2C3=O)cc1	-24	0	-24	13%	-11%
O=C(NCc1cccs1)c1cc(C2CC2)on1	64*	22*	19	92%	54%
COc1ccc(-c2cc(C(=O)N3CCN(c4ccccc4)CC3)no2)cc1	93*	37*	10	3%	131%
CCOc1ccc(-c2cc3c(=O)n(Cc4nc(-c5ccc(OC(C)C)cc5)oc4C)ccn3n2)cc1Cl	/	/	12	/	/
COc1ccc2oc(C(=O)NC(C)(C)C)c(C)c2c1	96*	49*	-7	366%	428%
C/C(CC(=O)Nc1ccc(Br)cc1)=N\NC(=O)c1cccc(O)c1	69*	44*	97	?	?
SMILES	Shiga toxin inh	Cycloheximide cs	HCMV inh	Pf growth 96h	Pf growth 48h
CC(C)n1cnc2c(N(C)c3cccc(Cl)c3)nc(N(CCO)CCO)nc21	-3	-5	-4	9.3µM*	13µM*
O=C(Nc1ccc(Br)cc1)N1CCCC(O)C1 (centres undefined)	70	24*	-4	26%	128%
COc1ccccc1CCNC(=O)c1ccoc1C	32	19*	5	13%	2%
O=C(NCC1CCCC(CNC(=O)N2CCc3ccccc32)C1)N1CCc2ccccc21 (centres undefined)	-8	13	21	5.9µM*	/
COc1ccc(C(CNC(=O)c2ccc(-c3nc4ccccc4s3)o2)N2CCCC2)cc1 (centres undefined)	/	/	?	10µM*	7.4µM*
Cn1nc(C(=O)NCc2ccccc2Cl)c2c1-c1ccccc1SC2	/	/	-34	/	/
Cc1c(C(=O)NC(Cc2ccccc2)c2nc3ccccc3[nH]2)cccc1[N+](=O)[O-] (centres undefined)	-6	1	14	?	?
CN=CC1=C(O)CC(C)(C)CC1=O	-21	2	-9	-10%[5.75 µM]	-6%

Assay outcomes from PubChem.
